High-throughput results (PubChem)
A selection: hits, their analogues and other compounds. The true share with any hit is near 2.9%.
EPAC1 agonist: Validation qHTS for agonist of cAMP-regulated guanine nucleotide exchange factor 3 (EPAC1); Potency, µM, for the others: max response, positive = active, hits mostly activators; EPAC1 Rap1b BODIPY-GDP exchange, fluorescence; 16,000 compounds, 1% hits; further: nearly all actives have a fitted effect of over 70% in size
Target sequence (O95398 whole entry, looked up): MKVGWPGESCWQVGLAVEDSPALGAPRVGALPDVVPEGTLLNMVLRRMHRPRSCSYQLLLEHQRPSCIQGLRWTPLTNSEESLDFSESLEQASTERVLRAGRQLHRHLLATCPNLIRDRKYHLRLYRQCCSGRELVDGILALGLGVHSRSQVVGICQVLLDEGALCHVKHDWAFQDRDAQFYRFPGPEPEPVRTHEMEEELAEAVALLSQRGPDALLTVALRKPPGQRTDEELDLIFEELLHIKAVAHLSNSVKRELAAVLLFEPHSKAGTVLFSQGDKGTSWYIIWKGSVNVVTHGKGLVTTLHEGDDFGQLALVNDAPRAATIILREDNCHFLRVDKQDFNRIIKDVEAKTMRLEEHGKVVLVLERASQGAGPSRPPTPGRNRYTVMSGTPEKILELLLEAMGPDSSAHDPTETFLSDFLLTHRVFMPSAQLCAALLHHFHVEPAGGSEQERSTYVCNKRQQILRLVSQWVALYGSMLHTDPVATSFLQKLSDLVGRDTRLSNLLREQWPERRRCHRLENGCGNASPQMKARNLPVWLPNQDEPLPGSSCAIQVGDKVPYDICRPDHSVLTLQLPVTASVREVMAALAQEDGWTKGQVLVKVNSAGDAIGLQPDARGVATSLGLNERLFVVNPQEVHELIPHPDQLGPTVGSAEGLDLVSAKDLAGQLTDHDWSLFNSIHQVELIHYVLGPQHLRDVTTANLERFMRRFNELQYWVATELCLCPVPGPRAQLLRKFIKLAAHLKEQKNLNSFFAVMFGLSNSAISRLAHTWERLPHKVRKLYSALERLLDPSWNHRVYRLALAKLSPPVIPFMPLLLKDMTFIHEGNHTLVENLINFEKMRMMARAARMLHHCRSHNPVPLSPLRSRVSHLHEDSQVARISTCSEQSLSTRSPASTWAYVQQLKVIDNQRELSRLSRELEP
EPAC2 ant val: Validation qHTS for antagonist of cAMP-regulated guanine nucleotide exchange factor 4 (EPAC2). 16,000 compounds, 1.7% hits. Rap guanine nucleotide exchange factor 4 (Homo sapiens), Q8WZA2. EPAC2 Rap1B BODIPY-GDP exchange, fluorescence. Potency, µM (top dose mostly 112 µM), inactives show top-dose activity, negative = inhibition, usual class: inhibitors;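 further: 100% = activation by cAMP agonist control; nearly all actives have a fitted effect of over 40% in size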
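Fluorescent exchange read-out: 100 nM EPAC2 with 250 nM RAP1B–BODIPY-GDP and 50 uM GDP; BODIPY-GDP release lowers fluorescence. Read at 480/540 nm every 5 min for 30 min at room temperature; normalized to 6.5 mM cAMP.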
* hit, by the source's call; i = inactive; ? = inconclusive; ! = not confirmed by another sample; [ ] = dose if it differs, or a comment. The call rests on the fitted dose curve; in most records, active means well fitted curve in the direction sought with a large enough effect; inconclusive means small, poorly fitted or top-dose-only effect, or another doubt; inactive means no such curve, though single readings can be large; an effect the other way counts as inactive or inconclusive. Unless noted, on the % scale 0 is the no-effect control and ±100 the full control effect; potency means the concentration at half of the fitted maximal effect.

SMILES	EPAC1 agonist	EPAC2 ant val
C[C@@H]1CCN(C(=O)[C@H](CCCN=C(N)N)NS(=O)(=O)c2cccc3c2NC[C@H](C)C3)[C@@H](C(=O)O)C1	-11.3%	-19.8%
CN(C)c1ncnc2ccc(-c3ccoc3)cc12	-23.1%	-29.4%
CC1(C)CCC2=C(O1)c1ccccc1C(=O)C2=O	-6.9%	28.2µM*!
COC(=O)C1CCCCN1Cc1ccc2c(c1)CN(Cc1cnn(-c3ccccc3)c1)CCO2 (centres undefined)	-5.6%	-2.3%
CN(C)c1ncc2nc(-c3ccc(F)cc3)c(=O)n(Cc3cccs3)c2n1	-11.9%	1.1%
CN(Cc1cccc2ncccc12)C(=O)c1cnn(-c2ncc3c(n2)-c2ccccc2CC3)c1C1CC1	0.4%	-8.3%
COc1ccc(-n2c(=O)c(-c3cccs3)nc3cnc(Nc4cccc(OC)c4)nc32)cc1	100µM*	27.6%
CCCCC[C@H]1CN(Cc2ccccc2)C(=O)[C@@H]1CC(=O)NCc1ccc(OC)cc1	-81.9%	22.4µM*
NCCC(=O)[N-][C@@H](Cc1cnc[nH]1)C(=O)O.[Zn]	16.9%	30.5%
CCOC(=O)C1=C(C)NC(C)=C(C(=O)OC)C1c1cccc([N+](=O)[O-])c1 (centres undefined)	0.1%	7.94µM*!
C[C@@H]1C[C@H]2C3C[C@H](F)C4=CC(=O)C=CC4(C)[C@@]3(F)[C@@H](O)CC2(C)[C@@]1(O)C(=O)COC(=O)C(C)(C)C (some centres undefined)	-11.7%	-2.1%
O=c1c(-c2cccs2)nc2cnc(N3CCNCC3)nc2n1Cc1cccs1	?	56.2µM*
CC1(C)Oc2ccc3ccc(=O)oc3c2CC1=O	-33.5%	13.0%
COc1ccc(CNc2nc(-c3ccc4c(c3)OCO4)nc3ccccc23)c(OC)c1	112µM*	-14.8%
COCCn1c(=O)c(-c2ccc(OC)cc2)nc2cnc(Nc3ccccc3)nc21	-18.8%	-17.9%
COC(=O)c1cc(CNC(=O)c2ccccc2OC)cc(NC(=O)c2ccccc2F)c1	21.1%	-29.1%
CC(=O)N(Cc1ccc2c(c1)OCO2)Cc1cc2ccc(C)cc2nc1-c1cccc(C)c1	5.6%	?
C[N@+]12CCCC[C@@H]1CCC(=C(c1cccs1)c1cccs1)C2	-4.2%	5.5%
O=c1c(-c2ccc(F)cc2)nc2cnc(Nc3ccccc3)nc2n1Cc1cccs1	100µM*	?
C=C1C[C@@]23C[C@@]1(O)CCC2[C@@]12C=CC(O)[C@](C)(C(=O)O1)C2C3C(=O)O (some centres undefined)	?	-2.7%
CC(=O)N[C@@H](CSC/C=C(\C)CC/C=C(\C)CC/C=C(\C)CCC=C(C)C)C(=O)O	-2.4%	89.1µM*!
Cc1cc(C(=O)NCc2nnc3n2CCN(Cc2ccc4c(c2)Cc2ccccc2-4)CC3)c(C)o1	-14.7%	?
CC(C)c1c(C(=O)N(C)Cc2cccc3ncccc23)cnn1-c1nccc(-c2ccccc2F)n1	13.9%	-26.6%
CCCCCCC[n+]1ccc(/C=C/c2c(C)[nH]c3ccccc23)cc1	100µM*	i
COCCn1c(=O)c(-c2cccs2)nc2cnc(Nc3ccccc3)nc21	100µM*	70.8%
SMILES	EPAC1 agonist	EPAC2 ant val
CN(Cc1ccco1)c1ncnc2ccc(-c3ccccc3Cl)cc12	?	39.8µM*
CCCCCCCCCCCCCCCC(=O)OC[C@@H](O)[C@H]1OC[C@H](O)[C@H]1O	-36.6%	-0.7%
CC(=O)N[C@@H](C=O)[C@H](O)[C@H](O)[C@@H](O)CO	28.9%	2.5%
Cc1cnc(SCc2ccccn2)nc1C1CCCN(C(=O)c2cc3ccccc3oc2=O)C1 (centres undefined)	17.8%	-15.0%
CN1CCN(c2nc(-c3ccc(N(C)C)cc3)nc3ccccc23)CC1	-7.9%	-3.9%
CCCCC/C=C\C/C=C\C/C=C\C/C=C\CCCCCC(=O)O	-14.5%	-27.7%[11.4 µM]
